The panel holds about 83,000 compounds, 20% with a hit somewhere; the sample as a whole holds those more often.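 The endpoint reported here, percent growth, reads 100 for growth as untreated, 0 for no net growth and -100 for all cells dead.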 Values without a mark were called inactive. The source made the active and inactive calls. The calls were made as follows: active = growth percent below 10; inactive = the rest.
Each compound was assayed on HL-60(TB) leukemia (assay: NCI-60 one-dose screen, 48 h (100 = growth as untreated, 0 = no growth, -100 = all killed)). Conditions: 10 µM unless noted.

Compound	growth
COc1cnc2c(c1)C(=O)c1c-2n(CCCN2CCN(C)CC2)c(=O)c2cc(Cl)ccc12	50.6%
CCOc1cc2ncc(C#N)c(Nc3ccc(OCc4cccc(F)c4)c(Cl)c3)c2cc1NC(=O)CC1CCSS1 (stereo not drawn)	54.8%
CNC(=O)c1c(I)c(NC(C)=O)c(I)c(C(=O)O)c1I	122%
O=C(OCc1ccccc1)n1nnc2ccccc21	111%
O=[N+]([O-])c1cc(Cl)cc(Cl)c1O	99.5%
Cc1ccc(S(=O)(=O)N/N=C2\CC3CCC2C3)cc1 (stereo not drawn)	98.5%
Nc1ccc(C(OC(=O)c2cc3ccccc3c(Cc3c(O)c(C(=O)OC(c4ccc(N)cc4)(c4ccc(N)cc4)c4ccc(N)cc4)cc4ccccc34)c2O)(c2ccc(N)cc2)c2ccc(N)cc2)cc1	4.23% (active)
COc1ccc2[nH]c(O)c(/C=c3/cc4c(c(-c5ccc(F)c(OC)c5)n3)=Nc3ccccc3-4)c2c1	47%
O=[N+]([O-])c1cc(-c2ccccc2)c(O)c([N+](=O)[O-])c1	57.1%
COc1cc(-c2ccc(-c3ccc(C(=N)N)nc3)s2)cc(OC)c1OC	-40.6% (active)
COc1cc(-c2nc3ccccc3[nH]2)ccc1OCc1nnc(-c2ccc(Br)cc2)o1	84.2%
O=C(Nc1cccc([N+](=O)[O-])c1)c1cccc(C(=O)Nc2cccc([N+](=O)[O-])c2)c1	81%
Cn1cc(-c2ccc3occ(-c4cccc(-c5ccncc5)c4)c3n2)cn1	2.9% (active)

Source: PubChem BioAssay (NCI)
